The results in this text go back to PubChem BioAssay (Tox21).

Test [1] can be described thus: qHTS assay to identify small molecule agonists of H2AX (AID 1224845; active means well fitted activation curve with a large enough effect in the signal ratio in the repeat runs, not every such curve was filed as active; the % refers to the signal ratio). An outline of the steps: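 Wild-type CHO-K1 cells, plated overnight, exposed 3hr at 37C to 15 concentrations (0.76% DMSO final). Lysed, then HTRF anti-pH2AX (S139) cryptate and anti-H2AX-d2 antibodies, 24 hr room temperature; 665/620 nm emission read.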
The nature of test [2]: qHTS assay to identify small molecule agonists of the hypoxia (HIF-1) signaling pathway (AID 1224846; active means well fitted activation curve with a large enough effect in the signal ratio in the repeat runs, not every such curve was filed as active; the % refers to the signal ratio). An outline of the steps:
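Reporter induction in HRE-bla ME-180 cells is taken as agonism: cells sit 5 hrs after plating, receive compounds or DMSO only, incubate 17 hrs at 37C under 5% CO2, and are loaded with CCF4-AM for beta-lactamase FRET measurement.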
In general terms: qHTS replaces the single test concentration by a dilution series.

Test [3] in a line: qHTS assay to identify small molecule agonists of H2AX - cell viability counter screen (AID 1224847; calls by dose curve; further: top concentration of the series differs between compounds; nearly all actives have a fitted effect of over 30% in size). An outline of the steps:
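Compounds tested at 15 concentrations were incubated 3 hr at 37C with wild-type CHO-K1 cells; cellular ATP-based luminescence (CellTiter-Glo) indicated viability.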

A short description of test [4]: qHTS assay to identify small molecule antagonists of the estrogen related receptor (ERR) signaling pathway from Tox21 library (AID 1224848). Further: nearly all actives have a fitted effect of over 50% in size. The procedure, abridged: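 Compounds dissolved in DMSO are pin-transferred onto ERR reporter cells (2,000 per well) that have settled for 6 h at 37 C. Plates then incubate 18 h at 37 C before ONE-Glo luciferase reagent and a luminescence read 30 min later.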

A short description of test [5]: qHTS assay to identify small molecule agonists of the estrogen related receptor (ERR) signaling pathway from Tox21 library (AID 1224849; calls by dose curve; further: nearly all actives have a fitted effect of over 15% in size). The following applies: ERR reporter cell line, ONE-Glo luciferase, 18 h. An outline of the steps: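 Tox21 compounds tested for ERR agonism in an NTP reporter cell line: 18 h treatment at 37 C, then ONE-Glo luminescence.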
Test [6] is described as follows: qHTS RealTime-Glo MT Cell Viability Assay in HepG2 cells - 24 hour (AID 1224867). Further: nearly all actives have a fitted effect of over 50% in size. An outline of the steps:
(§1)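 Tox21 10K library screened in qHTS format on HepG2 cells carrying RealTime-Glo reagents. Compounds were added after a 5 h preincubation, and the luminescent signal from continuous culture was measured repeatedly during 40 h treatment.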

Test [7] in a line: qHTS RealTime-Glo MT Cell Viability Assay in HEK293 cells - 32 hour (AID 1224868). Further: top concentration of the series differs between compounds; nearly all actives have a fitted effect of over 50% in size. The procedure, abridged:
(§2)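 Luminescence generated by NanoLuc from substrate produced by living HEK293 cells served as the viability signal. Each value reflects the reading at its stated time point during continuous 40 h compound exposure at 37 C.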

A short description of test [8]: A CellTox Green Cytotoxicity Assay to monitor cytotoxicity in HEK293 cells - 0 hour (AID 1224869). Further: nearly all actives have a fitted effect of over 50% in size. The procedure, abridged:
(§3)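 Tox21 screen in HEK293: membrane-impermeant cyanine dye fluoresces on binding dead-cell DNA; compound pinned 5 h post-seeding, plates held at 37 C, signal read repeatedly through 40 h.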

A short description of test [9]: qHTS RealTime-Glo MT Cell Viability Assay in HepG2 cells - 40 hour (AID 1224870). Further: nearly all actives have a fitted effect of over 50% in size. The procedure, abridged:
(§4)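 HepG2 cells (600/well) mixed with RealTime-Glo MT reagent, settled 5 h at 37 C/5% CO2 before compound addition. Nonlytic NanoLuc luminescence from viable-cell prosubstrate reduction read repeatedly during 40 h treatment at 37 C.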

Test [10] is described as follows: A CellTox Green Cytotoxicity Assay to monitor cytotoxicity in HEK293 cells - 40 hour (AID 1224871). Further: nearly all actives have a fitted effect of over 45% in size. The procedure, abridged:
as §3

A short description of test [11]: qHTS RealTime-Glo MT Cell Viability Assay in HEK293 cells - 16 hour (AID 1224872). The procedure, abridged: as §2
A short description of test [12]: qHTS RealTime-Glo MT Cell Viability Assay in HepG2 cells - 8 hour (AID 1224873). Further: nearly all actives have a fitted effect of over 55% in size. The procedure, abridged: as §4
Test [13] is described as follows: qHTS RealTime-Glo MT Cell Viability Assay in HEK293 cells - 40 hour (AID 1224874). Further: nearly all actives have a fitted effect of over 50% in size. Conditions: RealTime-Glo luminescence; max response: stronger effect = lower value. The procedure, abridged:
(§5)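 HEK293 + NanoLuc + prosubstrate, 600 cells/well; 5 h, 37 C/5% CO2; compound 23 nL in DMSO by pintool; 37 C; luminescence read at 0, 8, 16, 24, 32 and 40 h time points.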

A short description of test [14]: A CellTox Green Cytotoxicity Assay to monitor cytotoxicity in HEK293 cells - 24 hour (AID 1224875). Further: nearly all actives have a fitted effect of over 45% in size. The procedure, abridged:
as §3

Test [15] can be described thus: A CellTox Green Cytotoxicity Assay to monitor cytotoxicity in HepG2 cells - 16 hour (AID 1224876). Further: nearly all actives have a fitted effect of over 45% in size. Further: potency means the concentration at half of the fitted maximal effect. An outline of the steps:
(§6)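 Measurements at 0, 8, 16, 24, 32 and 40 h of treatment captured CellTox Green fluorescence in HepG2 cells that had been co-plated with reagent and preincubated 5 h at 37 C/5% CO2.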

Test [16] is described as follows: qHTS RealTime-Glo MT Cell Viability Assay in HepG2 cells - 32 hour (AID 1224877). Further: nearly all actives have a fitted effect of over 55% in size. An outline of the steps:
as §1

Test [17] is described as follows: A CellTox Green Cytotoxicity Assay to monitor cytotoxicity in HepG2 cells - 24 hour (AID 1224878). Further: nearly all actives have a fitted effect of over 45% in size. The procedure, abridged:
as §6

Test [18] is described as follows: A CellTox Green Cytotoxicity Assay to monitor cytotoxicity in HepG2 cells - 40 hour (AID 1224879). Further: nearly all actives have a fitted effect of over 40% in size. The procedure, abridged:
as §6

Test [19] is described as follows: qHTS RealTime-Glo MT Cell Viability Assay in HEK293 cells - 0 hour (AID 1224880). The procedure, abridged:
as §5

The nature of test [20]: A CellTox Green Cytotoxicity Assay to monitor cytotoxicity in HEK293 cells - 32 hour (AID 1224881). Further: nearly all actives have a fitted effect of over 40% in size. The procedure, abridged: as §3

Where “and” joins values, the source holds several entries; their conditions need not be identical. Equal entries are not always repeated. Records with an inconclusive call do not appear. Some structures have more than one record in an assay (separate samples or runs), and their calls can disagree. Calls of active or inactive are those of the source. Unless noted, the call rests on the fitted dose curve; in most records, active means well fitted curve in the direction sought with a large enough effect in the repeat runs; inconclusive means weak or mixed curves; inactive means no such curve, though single readings can be large; an effect the other way counts as inactive or inconclusive.
On the % scale 0 is the no-effect control and ±100 the full control effect.

On to `OC[C@H]1O[C@@H](Oc2ccc(O)cc2)[C@H](O)[C@@H](O)[C@@H]1O`, for which the Potency result in [1], in [3], in test [4], in test [6], in test [7] and in [8] was “inactive” each time. Also, the Potency result in test [9], in [10], in test [11], in test [12], in test [14] and in test [15] was “inactive” each time. In addition, the Potency entry in [16], in test [17], in test [18], in test [19] and in test [20] was “inactive” each time. In test [2], the compound was called inactive. In addition, the activity change, positive = activation was 7.9% (inactive) in test [5] (at 42.5 µM (top of the series)) and 7.42% (inactive) in test [5] (at 92.4 µM (top of the series)). The max response in test [13] is 3.45% (inactive) and 3.98% (inactive).
With `O=C(O)Cc1c[nH]c2ccccc12`, the Potency entry in test [1], in [3], in test [4], in test [6], in test [7] and in test [8] was “inactive” in each case. Also, the Potency entry in test [9], in [10], in test [11], in test [12], in test [15] and in test [16] was “inactive” throughout. Besides, the Potency result in test [17], in [18], in test [19] and in test [20] was “inactive” in each case. For the same compound, the compound was called inactive in [2]. In addition, the activity change, positive = activation in [5] (at 92.4 µM (top of the series)) is 5.71% (inactive) and 6.87% (inactive). In addition, the max response in [13] is 12.4% (inactive) and 16.9% (inactive).
In the case of `CS(=O)(=O)c1ccc(Cl)cc1`, the Potency entry in [1], in [3], in [4], in [6], in test [7] and in test [8] was “inactive” throughout. Also, the Potency entry in [9], in test [10], in test [12], in test [14], in test [16] and in test [17] was “inactive” in each case. The Potency result in test [18], in test [19] and in test [20] was “inactive” throughout. Further, in test [2], the compound was classed as inactive. In test [5] (at 92.4 µM (top of the series)), the activity change, positive = activation was 8.49% (inactive). Also, the max response in test [13] was -0.177% (inactive) and 6.75% (inactive). Also, in test [15], the Potency entry is “inactive and 38.9 µM (active)”.
On to `C1CCCNCC1`, for which the Potency result in test [1], in test [3], in [4], in test [6], in [7] and in test [8] was “inactive” each time. Moreover, the Potency entry in test [9], in test [10], in test [11], in [12], in test [14] and in [15] was “inactive” in each case. The Potency result in test [16], in [17], in [18], in test [19] and in test [20] was “inactive” throughout. For the same compound, in [2], the outcome was inactive. Besides, the activity change, positive = activation in [5] (at 92.4 µM (top of the series)) was 1.64% (inactive) and -2.2% (inactive). The max response in [13] is 6.44% (inactive) and 0.666% (inactive).
As to `CC1(C)[C@@H](O[C@H]2O[C@H](C(=O)O)[C@@H](O)[C@H](O)[C@H]2O[C@@H]2O[C@H](C(=O)O)[C@@H](O)[C@H](O)[C@H]2O)CC[C@]2(C)[C@H]3C(=O)C=C4[C@@H]5C[C@@](C)(C(=O)O)CC[C@]5(C)CC[C@@]4(C)[C@]3(C)CC[C@@H]12`, the Potency entry in [1], in test [3], in test [4], in [6], in test [7] and in test [8] was “inactive” throughout. Further, the Potency result in test [9], in test [10], in [14], in test [15], in [16] and in test [17] was “inactive” throughout. In addition, the Potency result in test [18] and in [20] was “inactive” throughout. In addition, the result in [2] was inactive. Moreover, the activity change, positive = activation in [5] (at 42.5 µM (top of the series)) was 2.2% (inactive) and 1.06% (inactive). For the same compound, the max response in test [13] was -4.4% (inactive) and 0.425% (inactive).
As for `COc1ccccc1[N+](=O)[O-]`, the Potency result in test [1], in [3], in test [4], in test [6], in [7] and in test [8] was “inactive” in each case. Also, the Potency entry in test [9], in test [10], in test [11], in [14], in [15] and in [16] was “inactive” in each case. In addition, the Potency entry in test [17], in test [18], in test [19] and in [20] was “inactive” each time. Moreover, in test [2], the compound was called inactive. Further, the activity change, positive = activation in test [5] (at 92.4 µM (top of the series)) is 2.88% (inactive). Also, the max response in [13] was 3.8% (inactive) and 3.66% (inactive).
